The results in this text go back to PubChem BioAssay AID651710 (Broad Institute, 2012).

Values joined by “and” are separate entries in the source; they are usually repeats but may differ in a detail not shown here. Identical values can stand only once. Screen size: about 360,000 compounds; about 1,600 (0.44%) were called active. This is one part of a sample in which actives are shown more often than they occur.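 Rule for the calls: active = every replicate showing at least 50% inhibition; inconclusive = mean inhibition at least 50% but not in every replicate; inactive = the rest.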 More than one record can exist for a structure, and the calls need not agree.

DNA repair protein RAD52 homolog (Homo sapiens), sequence (P43351 whole entry, looked up): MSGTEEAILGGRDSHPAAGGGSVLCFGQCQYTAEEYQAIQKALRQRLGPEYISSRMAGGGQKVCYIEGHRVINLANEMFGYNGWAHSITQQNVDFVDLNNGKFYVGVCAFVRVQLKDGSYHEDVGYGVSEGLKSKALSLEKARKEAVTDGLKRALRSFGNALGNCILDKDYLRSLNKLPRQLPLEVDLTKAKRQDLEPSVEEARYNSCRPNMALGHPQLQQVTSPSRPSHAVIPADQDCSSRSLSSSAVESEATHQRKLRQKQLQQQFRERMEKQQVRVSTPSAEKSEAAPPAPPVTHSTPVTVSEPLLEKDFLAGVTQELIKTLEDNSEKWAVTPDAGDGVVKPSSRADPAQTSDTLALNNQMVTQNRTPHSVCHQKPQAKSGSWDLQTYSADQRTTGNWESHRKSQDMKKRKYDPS

This test addresses DNA repair protein RAD52 homolog (Homo sapiens) (UniProt P43351). The test can be described thus: RAD52 DNA annealing inhibitors, primary screen, biochemical, FRET, single point, set 2 (AID 651710). To be noted: recombinant RAD52 DNA annealing, FRET fluorescence; at 18.7 µM; stronger effect = higher value.
`Cc1noc(C)c1S(=O)(=O)Nc1cccc2c1O[C@@H](CN(C)S(=O)(=O)c1cn(C)cn1)[C@@H](C)CN([C@H](C)CO)C2=O`: the inhibition is -26.9% (inactive).

Take `O=S(=O)(c1ccccc1)N1CCCCN2[C@H](C1)[C@H](c1ccc(-c3ccccc3)cc1)[C@@H]2CO`: the inhibition is -26.6% (inactive).

As for `Cc1noc(C)c1S(=O)(=O)Nc1ccc2c(c1)CC(=O)N([C@@H](C)CO)C[C@H](C)[C@H](CN(C)C(=O)Nc1ccccc1)O2`, the inhibition was -0.934% (inactive).

As to `CO[C@H]1CN(C)C(=O)c2ccc(NC(=O)Nc3ccccc3)cc2OC[C@@H](C)N(C(=O)CC2CC2)C[C@@H]1C`, the inhibition is 7.81% (inactive).

For the compound `COc1ccc(-c2cn(CC[C@H]3CC[C@@H](NC(=O)CCN4CCCCC4)[C@H](CO)O3)nn2)cc1`, the inhibition was -7.25% (inactive).

Take `CN(C)C(=O)c1cccc(-c2ccccc2[C@@H]2[C@@H](CO)N(C(=O)C3CCCCC3)[C@H]2C#N)c1`: the inhibition was 6.38% (inactive).

For `COc1ccc2c3c([nH]c2c1)[C@H](CO)N(C(=O)c1ccccc1)CC31CCN(S(=O)(=O)c2cccs2)CC1`, the inhibition was 2.57% (inactive).

Consider `C[C@H]1CN([C@@H](C)CO)S(=O)(=O)c2ccc(-c3ccccc3)cc2O[C@H]1CN(C)C(=O)CC1CC1`, for which the inhibition is 5.01% (inactive).

Regarding `CCN1CCN(CCNC(=O)c2ccc(/C=C3/Sc4ccccc4N(Cc4cccc(C)c4)C3=O)cc2)CC1`, the inhibition is 51.6% (active).

For the compound `CCCC#Cc1ccc([C@@H]2[C@@H](CO)N3C(=O)CN(C(=O)Nc4ccc(F)cc4)C[C@@H]23)cc1`, the inhibition is 6.28% (inactive).

Regarding `CCN(CC)C(=O)CC(c1ccc2c(c1)OCO2)c1c(OC)cc(OC)c2c(-c3ccccc3)cc(=O)oc12` (stereo unspecified), the inhibition is -104% (inactive).

Take `C[C@@H]1CN([C@H](C)CO)C(=O)c2cccc(NC(=O)Nc3ccc4c(c3)OCO4)c2O[C@H]1CN(C)S(=O)(=O)c1ccc(Cl)cc1`: the inhibition is -13.7% (inactive).

Consider `COc1ccc(CNC(=O)C[C@H]2C[C@H]3c4cc(NS(C)(=O)=O)ccc4O[C@H]3[C@@H](CO)O2)cc1`, for which the inhibition is 9.84% (inactive).

As to `COc1ccc(-c2ccc([C@@H]3[C@@H](CO)N4CCCCN(C(=O)NC(C)C)C[C@H]34)cc2)cc1`, the inhibition was 0.301% (inactive).

With `C[C@@H]1CCCCO[C@@H](CN(C)S(=O)(=O)c2ccc(F)cc2)[C@@H](C)CN([C@@H](C)CO)C(=O)c2cc(NS(=O)(=O)c3cccs3)ccc2O1`, the inhibition is -29.4% (inactive).

As to `O=C(CN1CCOCC1)N1CC(=O)N2[C@H](C1)[C@H](c1ccc(/C=C/c3ccccc3)cc1)[C@@H]2CO`, the inhibition is -3.93% (inactive).

On to `O=C(NCCN1CCOCC1)c1ccc2c(c1)N(Cc1cccc(Cl)c1)C(=O)c1ccccc1S2(=O)=O`, for which the inhibition was -15.4% (inactive).

As for `C[C@H]1CN([C@@H](C)CO)C(=O)Cc2cc(NC(=O)CCCN(C)C)ccc2O[C@@H]1CN(C)Cc1ccc(-c2ccccc2)cc1`, the inhibition was 48.7% (inactive).

For the compound `CN(C)CCNC(=O)c1cccc(-c2cnc3c(NC=O)cc(-c4cccc(C(F)(F)F)c4)cn23)c1`, the inhibition was 67% (active).

As for `COc1cccc(S(=O)(=O)N2C[C@@H]3N[C@H](C2)C3c2ccc(-c3cccc(C(=O)N(C)C)c3)cc2)c1` (stereo partly specified), the inhibition is 10.5% (inactive) and 16.9% (inactive).

Turning to `CN(C)CC(=O)Nc1ccc2c(c1)[C@H]1C[C@@H](CC(=O)NCc3ccc(-c4ccccc4)cc3)O[C@H](CO)[C@H]1O2`, the inhibition is 60.2% (active).

Turning to `CN(C)C(=O)C[C@H]1CC[C@H](NC(=O)NC2CCCC2)[C@@H](CO)O1`, the inhibition is -3.59% (inactive).

As for `O=C(C[C@@H]1CC[C@H]2[C@@H](COC[C@H](O)CN2S(=O)(=O)c2ccccc2)O1)NCCN1CCCC1`, the inhibition is 8.64% (inactive).

Turning to `CN(C)C(CNC(=O)c1ccc(OCc2cn3ccccc3n2)cc1)c1ccco1` (stereo unspecified), the inhibition is -13.9% (inactive).

Take `CCC(=O)Nc1ccc2c(c1)C(=O)N(C)[C@@H]1CC[C@@H](CC(=O)NCCc3ccccc3)O[C@H]1CO2`: the inhibition is -0.75% (inactive).

Consider `CC(=O)Nc1cc(-c2cccc(CO)c2)cn2c(-c3cccc(C(F)(F)F)c3)cnc12`, for which the inhibition is -17.3% (inactive).

For `CCN(CC)CCC(c1cc(OC)c(OC)c(OC)c1)c1c(OC)cc(OC)c2c(-c3ccccc3)cc(=O)oc12` (stereo unspecified), the inhibition was 46.3% (inactive).

For `C[C@@H]1CN([C@@H](C)CO)C(=O)c2cc(NC(=O)Nc3ccc4c(c3)OCO4)ccc2O[C@@H](C)CCCCO[C@@H]1CN(C)Cc1ccccc1`, the inhibition was -6.98% (inactive).

As to `O=C(C[C@@H]1CC[C@@H]2[C@H](COC[C@H](O)CN2S(=O)(=O)c2ccc(Cl)cc2)O1)N[C@@H]1CCN(Cc2ccccc2)C1`, the inhibition is 17.8% (inactive).

On to `Cc1ccc(-c2ccc3c(c2)O[C@H](CN(C)C(=O)Nc2ccc(C(F)(F)F)cc2)[C@@H](C)CN([C@H](C)CO)S3(=O)=O)cc1`, for which the inhibition is -8.45% (inactive).

Turning to `S=C(NCCCc1cnc[nH]1)NCCCN(Cc1ccc(Cl)c(Cl)c1)c1ccc(Br)cn1`, the inhibition is -1.73% (inactive).

For the compound `O=C(Nc1ccc(S(=O)(=O)Nc2nccs2)cc1)c1cc(-c2ccncc2)nc2ccccc12`, the inhibition is -42.2% (inactive).

As to `C[C@@H]1CCCCO[C@H](CN(C)Cc2ccccc2)[C@H](C)CN([C@@H](C)CO)C(=O)c2cc(NS(=O)(=O)c3ccccc3)ccc2O1`, the inhibition is 7.51% (inactive).

With `Cc1oc2c(c1C(=O)N1CCOCC1)C(=O)c1ccccc1C2=O`, the inhibition is -120% (inactive).

Turning to `CCN1CCCC1CNC(=O)c1ccc2c(c1)NC(=O)/C(=C\c1ccccc1F)S2` (stereo unspecified), the inhibition was 87.1% (active).

In the case of `Nc1ccc(OCC(O)C[n+]2ccc(CCS(=O)(=O)[O-])cc2)cc1` (stereo unspecified), the inhibition is 58.1% (active).

As to `C[C@@H]1CN([C@@H](C)CO)C(=O)Cc2cc(NC(=O)Nc3ccc4c(c3)OCO4)ccc2O[C@H]1CN(C)S(=O)(=O)c1ccccc1`, the inhibition is 2.34% (inactive).

For `Cn1ccc(=Nc2ccc(NC(=O)c3ccc(N=c4ccn(C)c5ccc([N+](=O)[O-])cc45)cc3)cc2)cc1`, the inhibition was 94.9% (active).

Take `Cc1ccccc1-c1ccc(C2[C@@H]3CN(C(=O)C4CCCCC4)C[C@H]2N3)cc1` (stereo partly specified): the inhibition is 54.8% (active) and 0.102% (inactive).

For `OC[C@@H]1[C@H](c2ccc(C#Cc3ccccc3)cc2)[C@@H]2CN(Cc3cncnc3)CCCCN12`, the inhibition is -7.81% (inactive).

On to `O=C(C1CCC1)N1C[C@@H]2N[C@H](C1)C2c1ccc(-c2cncnc2)cc1` (stereo partly specified), for which the inhibition was 17.7% (inactive).

Regarding `N#Cc1ccc(-c2ccc(C3[C@@H]4CN(S(=O)(=O)c5ccccc5F)C[C@H]3N4)cc2)cc1` (stereo partly specified), the inhibition was -15.8% (inactive) and -46.3% (inactive).

For the compound `COc1ccccc1CNC(=O)Cn1cc2c(n1)CCCC2`, the inhibition is -14% (inactive).

For `CCCN(C)C[C@H]1Oc2cc(C#CC3CCCC3)ccc2S(=O)(=O)N([C@H](C)CO)C[C@@H]1C`, the inhibition is -63.3% (inactive).

With `CCN(CC)CCCNC(=O)c1cc2c(=O)[nH]c3ccc(C)cc3c2s1`, the inhibition was 54.3% (active).

Turning to `Nc1c(C(=O)OCC(=O)Nc2ccc(OC(F)F)cc2)[nH]c(=O)[nH]c1=O`, the inhibition is -4.75% (inactive).

As for `COc1ccccc1S(=O)(=O)N1C[C@@H]2N[C@H](C1)C2c1ccc(-c2cccc(C)c2)cc1` (stereo partly specified), the inhibition was 56.8% (active) and 37.8% (inactive).

As for `O=C(C[C@H]1CC[C@H](NC(=O)c2ccc(F)cc2)[C@@H](CO)O1)NCCc1ccncc1`, the inhibition was 2.72% (inactive).

For `Cc1ccc2c(c1)C1CN(C)CCC1N2S(=O)(=O)c1ccc(Oc2ccc([N+](=O)[O-])cc2)cc1` (stereo unspecified), the inhibition was 57.3% (active).

On to `CC(=O)c1cccc(-c2cnc3c(NC=O)cc(-c4cccc(C(=O)N(C)C)c4)cn23)c1`, for which the inhibition was -0.741% (inactive).

In the case of `CC(Nc1nc(N2CCN(CCO)CC2)nc2ccccc12)c1ccccc1` (stereo unspecified), the inhibition was -10.7% (inactive).

As for `COc1ccc(C#Cc2ccc3c(c2)[C@]2(C(=O)N3)[C@H](c3ccccc3OCCO)N3[C@H](c4ccccc4)[C@H](c4ccccc4)OC(=O)[C@H]3[C@@H]2C(=O)N2CCCCCCC2)cc1`, the inhibition is 55.6% (active).

For `COc1ccccc1C#Cc1cnc2c(c1)C(=O)N([C@@H](C)CO)C[C@@H](C)[C@H](CN(C)C(=O)CN(C)C)O2`, the inhibition is 42.2% (inactive).

Turning to `C[C@H](CO)N1C[C@H](C)[C@H](CN(C)Cc2ccc(-c3ccccc3)cc2)Oc2ccc(NC(=O)Nc3ccc(F)cc3)cc2CC1=O`, the inhibition is -6.38% (inactive).

Take `CC(=O)N(C)C[C@H]1[C@H](c2ccc(C3=CCCCC3)cc2)[C@H](CO)N1CC1CC1`: the inhibition is 17.9% (inactive).

For the compound `O=C(NC[C@H]1CC[C@H]2[C@H](CN2Cc2cccc(Cl)c2)O1)C1CC1`, the inhibition is -6.18% (inactive).

With `Cc1nc2ccccc2c2oc(C(=O)NCCCN3CCC(C)CC3)cc12`, the inhibition is 24.5% (inactive).

For the compound `CS(=O)(=O)N1[C@H](C#N)[C@H](c2ccc(C#CC3CC3)cc2)[C@H]1CO`, the inhibition was -26.1% (inactive).

As for `CC(=O)N1[C@@H](CO)[C@H](c2ccccc2)[C@@H]1CN(C(=O)c1ccccc1)C(C)C`, the inhibition was -18% (inactive).

As for `O=C(/C=C/c1cn(-c2ccccc2)nc1-c1ccc2c(c1)OCCO2)NCCCN1CCOCC1`, the inhibition is 50.5% (active).

Consider `COc1ccc(NC(=O)Nc2ccc3c(c2)C(=O)N([C@@H](C)CO)C[C@@H](C)[C@H](CN(C)S(=O)(=O)c2cccs2)O3)cc1`, for which the inhibition is -4.93% (inactive).

Broadly, the inhibition is the drop in the measured response relative to a control, in per cent.
